# ChEMBL document CHEMBL1201862, “PubChem BioAssay data set” (2004)
# Target: Beta Lactamase (Pseudomonas aeruginosa) (UniProt Q932Y6)
# Test: Late stage assay provider results from the probe development efforts to identify selective inhibitors of VIM-2 metallo-beta-lactamase: VIM-2-transformed E. coli growth inhibition in the presence of imipenem (synergy).
# Type: functional
compound,measurement,value
O=c1[nH]c2c(s1)[C@H](c1cccnc1)[C@H]1C3CC[C@@H](C3)[C@H]1S2,MIC,> 100 µM (active)
